Abeta rescue: qHTS for compounds that reverse cellular toxicity of Amyloid beta (A-beta) peptide in yeast: Primary Screen. yeast expressing A-beta42, growth rescue, OD600, 48 h; response scale: 0% DMSO, 100% iron-clioquinol control. Potency, µM (highest dose often 46.1 µM), usual class: activators. 0.063% of 410,000 active; also: nearly all actives have a fitted effect of over 55% in size
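Yeast A-beta toxicity model in growth medium with pinned compounds, 48 h at 30 C; growth read as absorbance at 600 nm. Normalized to FeCl3/clioquinol equimolar mix (positive) and DMSO (negative).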
FUS suppressor: qHTS for Suppressors of FUS Proteinopathy: Primary screen using FUS-linked yeast assay. S. cerevisiae FUS-expressing, growth rescue, OD600, 24 h. Potency, µM (top dose mostly 76.6 µM), hits mostly activators. 0.24% of 390,000 active. AID 1347120, 2019;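 also: plate controls were DMSO vehicle for no effect and reference control for full effect; nearly all actives have a fitted effect of over 55% in size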
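Cultures pregrown in 2.5% raffinose medium are shifted to minimal medium containing 2% galactose to express toxic FUS. Compounds are tested at several concentrations. After 24hr at 30C, growth is quantified at 600 nm absorbance.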
PTAP TSG101 blk: qHTS Assay for Iinhibitors of HIV-1 Budding by Blocking the Interaction of PTAP/TSG101; Tumor susceptibility gene 101 protein (Homo sapiens), Q99816; Fluorescence polarization, FITC-PTAP peptide / Tsg101 binding; Potency, µM (top dose mostly 115 µM), inactives show at the highest dose activity change, negative = inhibition, usual class: inhibitors; 340,000 tested, under 10 active; active = well fitted inhibition curve with a large enough effect in the main read-out, with a control signal flat, not every such curve was filed as active; inconclusive = small, poorly fitted or top-dose-only effect, or effect the other way, or a change in a side signal; inactive = no such curve, though single readings can be large or run the other way; also: % of control where 0% means no effect
Target sequence (Q99816 whole entry, looked up): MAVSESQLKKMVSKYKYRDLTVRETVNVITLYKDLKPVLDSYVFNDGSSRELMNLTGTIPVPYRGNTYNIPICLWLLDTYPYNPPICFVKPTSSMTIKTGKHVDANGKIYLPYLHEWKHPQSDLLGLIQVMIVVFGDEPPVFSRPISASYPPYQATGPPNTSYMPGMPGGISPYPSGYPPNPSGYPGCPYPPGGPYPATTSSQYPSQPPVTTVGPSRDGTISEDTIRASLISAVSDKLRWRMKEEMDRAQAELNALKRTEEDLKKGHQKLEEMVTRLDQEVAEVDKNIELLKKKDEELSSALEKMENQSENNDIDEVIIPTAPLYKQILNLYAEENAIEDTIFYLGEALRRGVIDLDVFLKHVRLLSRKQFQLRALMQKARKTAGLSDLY
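Steps: Tsg101 binding domain dispensed (10 uM final), compounds pinned in DMSO, FITC-labeled PTAP-motif peptide added (50 nM final); after 20 min binding at room temperature, polarization measured.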
TDP-43 yeast inh: qHTS of TDP-43 Inhibitors; 1.8% of 410,000 active; Potency, µM (titrated, usually from 46.1 µM), inactives show at the top dose growth rescue (activation), usual class: activators; AID 652104, 2013; TDP-43 expressing yeast growth rescue, BacTiter-Glo, 24 h; also: % of control where 0% means no effect; nearly all actives have a fitted effect of over 50% in size
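Yeast expressing TDP-43 (pregrown in raffinose, seeded at OD600=0.02 in galactose medium) exposed to compounds 24 hr at 30 deg C. Growth read by BacTiter-Glo luminescence; rescue of toxicity appears as increased signal.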
aSyn rescue: qHTS of alpha-syn Inhibitors | Yeast expressing alpha-synuclein, growth rescue, BacTiter-Glo, 24 h | Potency, µM (top dose mostly 46.1 µM), for the others: top-dose growth rescue (activation), usual class: activators | 0.14% of 370,000 active; also: % of control where 0% means no effect; nearly all actives have a fitted effect of over 65% in size
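Screening used galactose-induced yeast with toxic alpha-synuclein levels, exposed to compound for 24 hr at 30 deg C. Cell growth, read with BacTiter-Glo luminescence, gave the measured signal.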
* = called active by the depositor; i = inactive; u = inconclusive; x = no result shown; [ ] = remark or other dose. Shown are actives, neighbours in structure and some others; about 2.1% of the full set was active somewhere. Unless noted, calls follow the shape of the dose curve; as a rule, active = well fitted curve in the direction sought with a large enough effect; inconclusive = small, poorly fitted or top-dose-only effect, or another doubt; inactive = no such curve, though single readings can be large; an effect the other way counts as inactive or inconclusive. Potency is read from the fitted curve at half-maximal effect.

SMILES	Abeta rescue	FUS suppressor	PTAP TSG101 blk	TDP-43 yeast inh	aSyn rescue
Cc1ccc(N2CCN(C(=O)C3CCCN(c4ncnc5c4nc4n5CCCCC4)C3)CC2)c(C)c1 (configuration not stated)	x	i	-6.9%	9.6%	2.2%
CCCOc1ccc(C(=O)NNC(=S)NC(=O)c2cc(-c3ccc(Cl)cc3)nc3ccccc23)cc1	i	i	-4.7%	12.6µM*	4.2%
O=C(O)c1ccc(NCc2ccncc2)cc1	i	i	-7.1%	-32.5%	-6.6%
C[C@H](CO)N1C[C@H](C)[C@@H](CN(C)S(=O)(=O)c2ccc(F)cc2)Oc2c(NC(=O)NC3CCCCC3)cccc2C1=O	i	i	-1.6%	7.5%	6.5%
O=[N+]([O-])c1ccccc1/C=C/c1ccnc2ccccc12	x	x	x	x	2.6%
COc1ccc(-c2nn3c(C4CCCCC4)nnc3s2)cc1OC	i	u	0.6%	20µM*	-2.5%
Cc1cc(-n2c(C)cc(C(=O)COc3ccc(Cl)cc3C(N)=O)c2C)no1	i	i	-0.6%	10.0%	-3.6%
O=C(/C=C/c1cccs1)Nc1cccc(NC(=O)/C=C/c2cccs2)n1	i	i	-4.7%	7.94µM*	-8.3%
Cc1cc(-c2ccc(C)c(S(=O)(=O)NCCc3ccc(S(N)(=O)=O)cc3)c2)on1	i	i	0.2%	8.0%	4.5%
COc1cc2c(-c3ccc(C)cc3)nc3c(c(C)nn3-c3ccccc3)c2cc1OC	i	i	x	18.9%	x
CCCC1CCC2(CC1)CCC2OC(=O)Nc1ccc(F)cc1 (configuration not stated)	x	i	x	x	x
CCCCOc1ccc(C(=O)N2CCC(c3nc4ccccc4o3)CC2)cc1	i	i	x	28.2µM*	x
O=C1c2ccccc2C(=O)N1CCc1ccccc1	i	i	1.6%	11.2µM*	23.6%
CCCNS(=O)(=O)/C=C/c1ccccc1	i	i	-1.5%	15.3%[9.22 µM]	6.1%
C#CCOCCOCCOCCNc1nc(N2CCN(C(=O)[C@H]([C@@H](C)CC)n3cc(CCCCN)nn3)CC2)nc(N2CCN(C(=O)[C@H](Cc3ccc(O)cc3)n3cc(CCO)nn3)CC2)n1	x	i	x	x	x
COc1ccc(C(=O)N(C)Cc2ccc(C)o2)cc1OC1CCN(C(C)=O)CC1	i	i	0.7%	0.3%	1.1%
Cn1c(N)c(C(=O)COC(=O)C2CCC(C(C)(C)C)CC2)c(=O)n(C)c1=O (configuration not stated)	i[9.22 µM]	i	-1.4%	35.5µM*	2.6%
CCOC(=O)c1cnc(-n2nc(C)cc2C)[nH]c1=O	u	i	-1.5%	u	22.4µM*
Oc1ccccc1-c1cc(-c2cccc(F)c2)n[nH]1	i	i	-2.1%	3.16µM*	1.9%
COc1ccccc1CNC(=O)C(=O)NCC(c1cccs1)S(=O)(=O)c1ccc(F)cc1 (configuration not stated)	i	28.2µM*	x	6.6%	x
COCCn1c(C)cc(O)c(C(c2ccc(F)cc2)N2CCN(c3ccccc3)CC2)c1=O (configuration not stated)	i	i	x	u	x
CCOC(=O)NC[C@@]1(C(=O)OC)CC(=O)N(C)[C@@H]1c1ccccc1	x	i	x	x	x
CC(C)(C(=O)N1CCC1(C)C(=O)NS(=O)(=O)c1cccc(C#N)c1)c1ccccc1 (configuration not stated)	i	i	x	3.0%	u
O=C(CSc1nc(=O)n2ccccc2n1)N1CCC(Cc2ccccc2)CC1	i	i	-0.6%	20µM*	4.0%
Cc1cc(-c2ccc(C)c(S(=O)(=O)NCc3ccc(Br)cc3)c2)on1	i	i	-0.1%	17.8µM*	13.6%
SMILES	Abeta rescue	FUS suppressor	PTAP TSG101 blk	TDP-43 yeast inh	aSyn rescue
COc1ccc(C(=O)CC2(O)C(=O)N(Cc3cccc(C(F)(F)F)c3)c3ccccc32)cc1 (configuration not stated)	i	u	x	22.4µM*	u
O=C(NCCc1ccccc1)c1sc2ncccc2c1-n1cccc1	i	i	x	22.4µM*	x
Nc1nnc(-c2ccccc2F)s1	i	i	-3.3%	-17.6%[9.22 µM]	-1.1%
O=C(COc1cccc(Cl)c1)N1CCC(c2nc3ccccc3o2)CC1	i	i	x	28.2µM*	x
C=CCOC(=O)C1=C[C@H](c2ccc(Br)cc2)[C@@H](CCCO)[C@H](OCC)O1	i	i	-6.5%	22.4µM*	9.2%
Cc1ccc(-c2cc(O)cc3sc(=O)oc23)cc1C	x	i	-2.8%	11.2µM*	-18.0%
Cc1ccc(OCC(=O)Nc2ccc3nc(SCCOc4ccccc4)sc3c2)cc1	i	i	x	-12.3%	x
COC(=O)c1ccc2nc(-c3ccc(C)cc3)c(Cc3cccc(Cl)c3)n2c1	i	i	x	22.4µM*	4.3%
Cc1cc(Br)ccc1NC(=O)COC(=O)c1ccccc1OCC(N)=O	x	x	x	x	0.9%
COc1ccc(C(=O)n2nc(C)cc2Nc2ccccc2)cc1	i	i	-4.9%	35.5µM*	-17.5%
C=CC[C@@H](CC(=O)N[C@@H](CO)Cc1ccccc1)C(=O)N[C@H](C)COC(=O)[C@@H](CC=C)Cc1ccc(F)cc1	i	i	-1.5%	14.5%	0.1%
O=C(c1ccc2c(c1)N(Cc1ccccc1)C(=O)c1ccccc1S2(=O)=O)N1CCN(c2ccccn2)CC1	i	i	x	27.7%	x
Cc1cccc(Nc2c3c(nc4nncn24)CCC3)c1	i	i	x	17.8µM*	x
CCCCn1nnnc1C(c1ccccc1)N1CCN(c2ccc(F)cc2)CC1 (configuration not stated)	i	i	x	28.2µM*	14.5%
O=S(=O)(CC1NCc2ccccc21)NCc1ccc(F)cc1 (configuration not stated)	x	i	x	x	x
Clc1cccc(N2CCN(Cc3nnc(-c4ccccc4)o3)CC2)c1	i	i	-4.6%	11.2µM*	7.9%
O=C(Cn1nc(-c2ccccc2)c2c(c1=O)CCCC2)Nc1ccc(F)c(Cl)c1	i	10µM*	x	-5.8%	x
CCOC(=O)c1ccc(NC(=O)c2nc[nH]c2C(=O)NCC(=O)OC(C)(C)C)cc1	u	u	x	22.4µM*	10.5%
Cc1ccc(S(=O)(=O)NC(=O)c2cc(C)n(-c3ccccc3)c2C)cc1	i	i	-0.7%	u	-9.5%
CCN1C(=O)[C@H]2[C@@H](c3ccc(-c4ccc(Cl)c(Cl)c4)c(OC)c3)N3CCCC[C@@]3(C(=O)OC)[C@H]2C1=O	i	25.1µM*	-1.0%	3.4%	u
Cc1cccc(-c2nc(CSCC(=O)NCCc3ccc(Cl)cc3)c(C)o2)c1	i	u	x	25.1µM*	x
O=S(=O)(NCc1csc(-c2cccs2)n1)c1cccc(C(F)(F)F)c1	i	i	1.2%	17.8µM*	1.3%
COc1ccc2cc3cc(C(=O)N(C)C4CCCCC4)oc3nc2c1	i	i	-4.0%	17.8µM*	12.8%

Screening results from PubChem.
